In the supplement of paper PMC11482750:
± gives the standard deviation of the averaged measurements.

What follows are targets tested with CCC1CCC(=O)O1 [γ-hexalactone] (assay: control-subtracted net OSN firing rate; higher = stronger neuronal activation). Settings: odorant dilution (vol/vol): 1/100.
Experimental: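 Single sensillum recordings from olfactory sensory neurons. The neurons sit in the maxillary palp or antennal sensilla of D. melanogaster (wild type, mutants, or at1 empty-neuron lines expressing Or42a homologs or the A181D S307P mutant) and of four Scaptomyza species. Each odorant was given as a 1 s pulse from 20 µl loaded on filter paper at 1:100 vol/vol, diluted in mineral oil (γ-hexalactone in DMSO). Spikes were counted in a 0.5 s window starting 0.2 s after onset, background was subtracted, the count was doubled, and the mean solvent-control response was subtracted.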

Going from Canton-S ab6b to Or67dGal4; UAS-A181D S301P at1, the “control-subtracted net OSN firing rate” value rises from 4.22 ± 12 spikes/s to 42.6 ± 20 spikes/s.

Going from Or67dGal4, UAS-Spal Or42a at1 to Canton-S ai3c, the “control-subtracted net OSN firing rate” value falls from 95.8 ± 46 spikes/s to 0.5 ± 4.4 spikes/s.

Canton-S ab1b and Canton-S pb1b are within error of each other in “control-subtracted net OSN firing rate” value: 2.5 ± 8.5 spikes/s for the first, -7.71 ± 12 spikes/s for the second.

Canton-S ab8a and Canton-S pb2b are within error of each other in “control-subtracted net OSN firing rate” value: 3.2 ± 11 spikes/s for the first, -2.5 ± 3.8 spikes/s for the second.

Canton-S ab3a and Canton-S pb3b are within error of each other in “control-subtracted net OSN firing rate” value: 1.82 ± 8.3 spikes/s for the first, -2 ± 8.5 spikes/s for the second.

Or67dGal4, UAS-Sfla Or42a4/+ at1 and Canton-S ab4a are within error of each other in “control-subtracted net OSN firing rate” value: 3.43 ± 6.4 spikes/s for the first, 2 ± 2 spikes/s for the second.

Compared with Canton-S ab7a, Or67dGal4, UAS-Sfla Or42a3/+ at1 is higher in “control-subtracted net OSN firing rate” value: -7.5 ± 11 spikes/s for the first, 34 ± 6.2 spikes/s for the second.

First: Or67dGal4, UAS-Dmel Or42a at1
Second: Canton-S ai2b
The “control-subtracted net OSN firing rate” value of the first is higher: 79 ± 40 spikes/s for the first, 10 ± 6.9 spikes/s for the second.

Compared with Canton-S ab2b, Or67dGal4; UAS-SflaOr42a4 at1 is higher in “control-subtracted net OSN firing rate” value: 6.86 ± 9.2 spikes/s for the first, 50.9 ± 14 spikes/s for the second.

Canton-S ai3a and Or67dGal4, UAS-Sfla Or42a4 at1 are within error of each other in “control-subtracted net OSN firing rate” value: -1.5 ± 3.4 spikes/s for the first, 6 ± 9.1 spikes/s for the second.

Going from Canton-S pb1a to Or67dGal4, UAS-Sfla Or42a2 at1, the “control-subtracted net OSN firing rate” value falls from 167 ± 28 spikes/s to -3.14 ± 2.5 spikes/s.

Canton-S ab9a and Canton-S ab8b are within error of each other in “control-subtracted net OSN firing rate” value: 2.67 ± 7.6 spikes/s for the first, 10 ± 5.8 spikes/s for the second.

Or67dGal4, UAS-Sfla A181D S307P/+ at1 and Canton-S ab5a are within error of each other in “control-subtracted net OSN firing rate” value: 16.8 ± 14 spikes/s for the first, 6.2 ± 8.2 spikes/s for the second.

Canton-S ab7b and Canton-S ai2a are the same in “control-subtracted net OSN firing rate” value: -2 ± 3.3 spikes/s for the first, -2 ± 5.3 spikes/s for the second.

Canton-S at4a and Canton-S ab9b are within error of each other in “control-subtracted net OSN firing rate” value: -3 ± 3.5 spikes/s for the first, -2.67 ± 12 spikes/s for the second.

Canton-S ab2a and Canton-S ai3b are within error of each other in “control-subtracted net OSN firing rate” value: -6.29 ± 11 spikes/s for the first, -2.5 ± 6.8 spikes/s for the second.

Canton-S ab5b and Canton-S ab1d are within error of each other in “control-subtracted net OSN firing rate” value: 1.6 ± 5.2 spikes/s for the first, 1.5 ± 5.5 spikes/s for the second.

Canton-S ab6a and Canton-S ab10b are within error of each other in “control-subtracted net OSN firing rate” value: 3.33 ± 7 spikes/s for the first, -0.2 ± 5.2 spikes/s for the second.

Canton-S ab1a and Canton-S ab1c are within error of each other in “control-subtracted net OSN firing rate” value: 0.25 ± 12 spikes/s for the first, 1.5 ± 4.2 spikes/s for the second.

Going from Or67dGal4, UAS-Sfla Or42a3 at1 to Canton-S at4b, the “control-subtracted net OSN firing rate” value falls from 38.3 ± 15 spikes/s to -2 ± 13 spikes/s.
